Source: PubChem BioAssay AID1233 (SRMLSC, 2008)
Results with a measured potency or affinity are listed apart. Activity calls are given as the source filed them.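 Rule for the calls: active = a dose-response curve fit returns a half-maximal inhibitory concentration, extrapolated values included; inactive = the fit returns no such concentration.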

Molecular target: HMG-CoA reductase [Enterococcus faecalis] (UniProt Q9FD70)
Assay: inhibitors of E. faecalis class II HMGR, confirmation, biochemical, Enterococcus faecalis (AID 1233)
Settings: purified E. faecalis HMGR, NADPH absorbance 340 nm kinetics; series mostly up to 100 µM

outcome, inactive:
Clc1ccc(NNc2ccnc3cc(Cl)ccc23)cc1
CCCCCOC(=O)Cn1c(N2CCOCC2)nc2c1c(=O)[nH]c(=O)n2C
O=C(COC(=O)Cc1c(Cl)cccc1Cl)NCCC1=CCCCC1
O=C(COC(=O)CNC(=O)c1ccccc1F)Nc1ccc2c(c1)OCCO2
COc1ccc(/C=C(/C#N)S(=O)(=O)c2ccc(C)cc2)cc1
Cc1ccc(CN(C)CC(=O)Nc2ccc3c(c2)CCC3)cc1
Cc1cc(C)nc(N/N=C2/CCCC/C2=C\c2ccccc2)n1
Cn1nccc1C(=O)N1CCc2ccccc21
C=CCn1cnc2c(c1=O)c1nc3ccccc3nc1n2/N=C/c1cc(OC)c(OC)c(OC)c1
O=C(Nc1ccc(S(=O)(=O)Nc2ccccc2)cc1)C1COc2ccccc2O1 (configuration not stated)
COC(=O)c1ccc(C(NC(=O)OCc2ccccc2)/C(C)=C/[C@@H](C)C(=O)NCc2ccc(-c3ccccc3)cc2)cc1 (some centres not stated)
COc1ccc(-c2nnc(SC(C)C(=O)Nc3ccc4c(c3)OCCO4)o2)cc1 (configuration not stated)
CCOC(=O)C(NC(C)=O)(Nc1ccc(S(=O)(=O)Nc2cc(C)nc(C)n2)cc1)C(F)(F)F (configuration not stated)
CCCCC1C2=C(CC(C)(C)CC2=O)OC2=C1C(=O)CC(C)(C)C2
CC(C)CC(O)(CC(C)C)C(=O)NNc1ccccc1
COc1ccc(-c2nc(CN3CCCCC3c3cccnc3)c(C)o2)c(F)c1 (configuration not stated)
Cc1c(NC2(c3nnnn3-c3ccc(Br)cc3)CCCCC2)c(=O)n(-c2ccccc2)n1C
